PubChem BioAssay AID1159580 (chemical genetic matrix, 2015)
Where “and” joins values, the source holds several entries; their conditions need not be identical. Equal values may be shown once. About 2,000 (36%) of roughly 5,500 compounds were called active. About 18% were inconclusive and are not listed. Rule as the data show it: active = normalized growth mostly below about 0.91 (no sharp cut-off); inconclusive = no clear call, values can overlap the other calls; inactive = mostly above about 0.92. Some of the results follow.

Assay: chemical genetic growth profiling, strain panel (AID 1159580);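 also: tested at 20 µM; growth read once vehicle control cultures reached saturation at 30 °C; 1 = growth at the plate median or of vehicle wells; lower values mean less growth of the strain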
Conditions: S. cerevisiae deletion strains, growth OD

Measured: normalized growth

O=C(C1CCCCC1)N1CC(=O)N2CCc3ccccc3C2C1 (stereo not drawn)
inactive: locus YAL021C, strain ccr4, active compounds read low 0.999 | locus YAL026C, strain drs2, active compounds read low 1 | locus YAL030W, strain snc1, active compounds read low 1.01 | locus YAL040C, strain CLN3, active compounds read low 1.05 | locus YBL061C, strain skt5, active compounds read low 1.01 | locus YBR009C, strain hhf1, active compounds read low 1.01 | locus YBR021W, strain FUR4, active compounds read low 0.993 | locus YBR023C, strain chs3, active compounds read low 1.02 | locus YBR171W, strain sec66, active compounds read low 1.01 | locus YBR229C, strain ROT2, active compounds read low 1 | locus YBR231C, strain swc5, active compounds read low 0.983 | locus YBR279W, strain paf1, active compounds read low 1.01 | locus YCL011C, strain gbp2, active compounds read low 1.03 | locus YCL016C, strain dcc1, active compounds read low 1.04 | locus YCL029C, strain bik1, active compounds read low 1.01 | locus YCL061C, strain MRC1 (second series), active compounds read low 1 | locus YCL061C, strain MRC1, active compounds read low 1.01 | locus YCL069W, strain vba3, active compounds read low 1.01 | locus YCR088W, strain abp1, active compounds read low 1.01 | locus YDL005C, strain med2, active compounds read low 1.01 | locus YDL035C, strain GPR1, active compounds read low 1 | locus YDL040C, strain nat1, active compounds read low 0.992 | locus YDL074C, strain BRE1, active compounds read low 1.01 | locus YDL101C, strain DUN1, active compounds read low 1.01 | locus YDL134C, strain PPH21, active compounds read low 1 | locus YDL185W, strain tfp1, active compounds read low 1.01 | locus YDL192W, strain arf1, active compounds read low 1.01 | locus YDR001C, strain nth1, active compounds read low 1 | locus YDR069C, strain doa4, active compounds read low 0.978 | locus YDR101C, strain arx1, active compounds read low 1.03 | locus YDR137W, strain rgp1, active compounds read low 1.03 | locus YDR159W, strain sac3, active compounds read low 0.976 | locus YDR162C, strain NBP2, active compounds read low 1 | locus YDR195W, strain ref2 0.981 | locus YDR297W, strain sur2, active compounds read low 1.01 | locus YDR318W, strain mcm21, active compounds read low 1.02 | locus YDR334W, strain swr1, active compounds read low 1.01 | locus YDR335W, strain msn5, active compounds read low 0.999 | locus YDR363W, strain ESC2, active compounds read low 1.04 | locus YDR388W, active compounds read low 1.01 | locus YDR392W, strain spt3, active compounds read low 0.862 | locus YDR502C, strain sam2, active compounds read low 1.01 | locus YEL003W, strain gim4, active compounds read low 0.995 | locus YEL037C, strain rad23, active compounds read low 0.999 | locus YEL061C, strain CIN8 (second series), active compounds read low 1 | locus YEL061C, strain CIN8, active compounds read low 1 | locus YER002W, strain NOP16, active compounds read low 1.01 | locus YER015W, strain faa2, active compounds read low 1 | locus YER016W, strain bim1, active compounds read low 0.989 | locus YER110C, active compounds read low 1.02 | locus YER111C, strain swi4, active compounds read low 1 | locus YER155C, strain BEM2 (second series), active compounds read low 0.913 | locus YER155C, strain BEM2, active compounds read low 1 | locus YER167W, strain BCK2, active compounds read low 1 | locus YFR010W, strain ubp6, active compounds read low 1.01 | locus YGL078C, strain dbp3, active compounds read low 1.01 | locus YGL086W, strain mad1, active compounds read low 1.01 | locus YGL167C, strain pmr1, active compounds read low 1.01 | locus YGL173C, strain kem1, active compounds read low 1 | locus YGL227W, strain vid30, active compounds read low 1.01 | locus YGL240W, strain doc1, active compounds read low 0.978 | locus YGL248W, strain PDE1, active compounds read low 1.01 | locus YGL253W, strain hxk2, active compounds read low 0.982 | locus YGR078C, strain PAC10, active compounds read low 1 and 1.01 | locus YGR135W, strain pre9, active compounds read low 0.998 | locus YGR252W, strain gcn5, active compounds read low 0.953 | locus YHR013C, strain ard1, active compounds read low 0.988 | locus YHR027C, strain rpn1, active compounds read low 1.01 | locus YHR030C, strain SLT2, active compounds read low 1 and 1.01 | locus YHR079C, strain IRE1 (second series), active compounds read low 1.01 | locus YHR079C, strain IRE1, active compounds read low 1.01 | locus YHR094C, strain hxt1, active compounds read low 1.01 | locus YHR129C, strain ARP1, active compounds read low 0.992 | locus YHR142W, strain chs7, active compounds read low 1 | locus YHR200W, strain rpn10, active compounds read low 1.01 | locus YIL066C, strain RNR3, active compounds read low 1.01 | locus YIL073C, strain SPO22, active compounds read low 1.01 | locus YIL125W, strain kgd1, active compounds read low 1.01 | locus YIR030C, strain dcg1, active compounds read low 1.01 | locus YJL092W, strain hpr5, active compounds read low 1 | locus YJL095W, strain BCK1 (second series), active compounds read low 1.01 | locus YJL095W, strain BCK1, active compounds read low 0.974 and 1.03 | locus YJL115W, strain asf1, active compounds read low 1.01 | locus YJL129C, strain trk1, active compounds read low 0.997 | locus YJL134W, strain LCB3, active compounds read low 1 | locus YJL154C, strain vps35, active compounds read low 1 | locus YJL164C, strain tpk1, active compounds read low 1.02 | locus YJL166W, strain qcr8, active compounds read low 1.02 | locus YJL168C, strain set2, active compounds read low 1.01 | locus YJL187C, strain SWE1 (second series), active compounds read low 1.01 | locus YJL187C, strain SWE1, active compounds read low 1.01 | locus YJR043C, strain POL32, active compounds read low 1.01 | locus YJR066W, strain TOR1, active compounds read low 0.939
